# Records with an inconclusive call do not appear. Values without a mark were called inactive. Active and inactive are the calls of the source. The call rests on the fitted dose curve; in most records, active means well fitted curve in the direction sought with a large enough effect; inconclusive means small, poorly fitted or top-dose-only effect, or another doubt; inactive means no such curve, though single readings can be large; an effect the other way counts as inactive or inconclusive.
# What was measured:
# [1] = qHTS of pediatric cancer cell lines to identify multiple opportunities for drug repurposing: Primary screen for U-2 OS cells (AID 1347096); further: nearly all actives have a fitted effect of over 50% in size
# Method in brief: (§1)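 Viability after 48 h compound treatment at 37C, 500-1,000 cells/well, read as ATP luminescence with CellTiter-Glo. Primary screens used 11-point (MIPE, 0.78 nM-46 µM) or 8-point (NPC, 0.59 nM-46 µM) final concentrations; follow-up screens used 11-point dilutions.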
# [2] = qHTS of pediatric cancer cell lines to identify multiple opportunities for drug repurposing: Primary screen for Saos-2 cells (AID 1347097); further: nearly all actives have a fitted effect of over 40% in size
# Method in brief: (§2)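 Primary screen of approved and investigational compounds on cells in growth media at 37 degrees C, 5% CO2. MIPE set at 11-point and NPC set at 8-point dilutions; viability scored by ATP-based luminescence at 48 hours.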
# [3] = qHTS of pediatric cancer cell lines to identify multiple opportunities for drug repurposing: Primary screen for SK-N-SH cells (AID 1347098); further: nearly all actives have a fitted effect of over 65% in size
# Method in brief: (§3)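 Cells (500-1,000/well) rested 5 h, then received compounds for 48 h; metabolically active cells were measured by CellTiter-Glo luminescence. Final concentrations spanned up to 46 µM (MIPE, 11-point) or 0.59 nM-46 µM (NPC, 8-point) in primary screens, 11-point in follow-ups.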
# [4] = qHTS of pediatric cancer cell lines to identify multiple opportunities for drug repurposing: Primary screen for NB1643 cells (AID 1347099); further: nearly all actives have a fitted effect of over 50% in size
# Method in brief: as §2
# [5] = qHTS of pediatric cancer cell lines to identify multiple opportunities for drug repurposing: Primary screen for LAN-5 cells (AID 1347100)
# Method in brief: as §1
# [6] = qHTS of pediatric cancer cell lines to identify multiple opportunities for drug repurposing: Primary screen for BT-12 cells (AID 1347101); further: nearly all actives have a fitted effect of over 25% in size
# Method in brief: as §3
# [7] = qHTS of pediatric cancer cell lines to identify multiple opportunities for drug repurposing: Primary screen for Rh18 cells (AID 1347102); further: nearly all actives have a fitted effect of over 65% in size
# Method in brief: as §1
# [8] = qHTS of pediatric cancer cell lines to identify multiple opportunities for drug repurposing: Primary screen for OHS-50 cells (AID 1347103); further: nearly all actives have a fitted effect of over 40% in size
# Method in brief: as §3
# [9] = qHTS of pediatric cancer cell lines to identify multiple opportunities for drug repurposing: Primary screen for RD cells (AID 1347104); further: nearly all actives have a fitted effect of over 55% in size
# Method in brief: as §2
# [10] = qHTS of pediatric cancer cell lines to identify multiple opportunities for drug repurposing: Primary screen for MG 63 (6-TG R) cells (AID 1347105); further: nearly all actives have a fitted effect of over 50% in size
# Method in brief: as §2
# [11] = qHTS of pediatric cancer cell lines to identify multiple opportunities for drug repurposing: Primary screen for control Hh wild type fibroblast cells (AID 1347106); further: nearly all actives have a fitted effect of over 55% in size
# Method in brief: as §1
# [12] = qHTS of pediatric cancer cell lines to identify multiple opportunities for drug repurposing: Primary screen for Rh30 cells (AID 1347107); further: nearly all actives have a fitted effect of over 75% in size
# Method in brief: as §1
# [13] = qHTS of pediatric cancer cell lines to identify multiple opportunities for drug repurposing: Primary screen for Rh41 cells (AID 1347108); further: nearly all actives have a fitted effect of over 70% in size
# Method in brief: as §2
# [14] = qHTS of pediatric cancer cell lines to identify multiple opportunities for drug repurposing: Confirmatory screen for NB1643 cells (AID 1347109); further: nearly all actives have a fitted effect of over 45% in size
# Method in brief: as §1
# [15] = qHTS of pediatric cancer cell lines to identify multiple opportunities for drug repurposing: Confirmatory screen for A673 cells (AID 1347110); further: nearly all actives have a fitted effect of over 65% in size
# Method in brief: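 Forty-eight-hour viability assay. Follow-up compounds ran at 11-point dilutions; positive control bortezomib at 2.3 uM final, neutral control DMSO.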
# [16] = qHTS of pediatric cancer cell lines to identify multiple opportunities for drug repurposing: Confirmatory screen for SK-N-MC cells (AID 1347111);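 further: cells exposed to compound for 48 h before the readout; nearly all actives have a fitted effect of over 70% in size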
# Method in brief: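 SK-N-MC cells at 500-1,000 cells/well in growth media were pre-incubated 5 h, then exposed to compounds at 11-point dilutions for 48 h at 37 degrees C, 5% CO2. Viability was read as CellTiter-Glo luminescence.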
# [17] = qHTS of pediatric cancer cell lines to identify multiple opportunities for drug repurposing: Confirmatory screen for BT-12 cells (AID 1347112); further: nearly all actives have a fitted effect of over 55% in size
# Method in brief: as §1
# [18] = qHTS of pediatric cancer cell lines to identify multiple opportunities for drug repurposing: Confirmatory screen for LAN-5 cells (AID 1347113); further: nearly all actives have a fitted effect of over 65% in size
# Method in brief: as §1
# [19] = qHTS of pediatric cancer cell lines to identify multiple opportunities for drug repurposing: Confirmatory screen for DAOY cells (AID 1347114); further: nearly all actives have a fitted effect of over 65% in size
# Method in brief: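 Viability measured as metabolically active cells via CellTiter-Glo luminescence following 48 hours of compound exposure, 11-point dilutions in confirmatory testing. 500-1,000 cells/well plated 5 hours before dosing; controls were DMSO and 2.3 µM bortezomib.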
# [20] = qHTS of pediatric cancer cell lines to identify multiple opportunities for drug repurposing: Confirmatory screen for NB-EBc1 cells (AID 1347115); further: nearly all actives have a fitted effect of over 45% in size
# Method in brief: as §1
# Potency means the concentration at half of the fitted maximal effect.
SMILES,Potency [1],Potency [2],Potency [3],Potency [4],Potency [5],Potency [6],Potency [7],Potency [8],Potency [9],Potency [10],Potency [11],Potency [12],Potency [13],Potency [14],Potency [15],Potency [16],Potency [17],Potency [18],Potency [19],Potency [20]
Clc1cccc(-c2nnnn2Cc2cccnc2)c1Cl,inactive,inactive,inactive,inactive,inactive,inactive,inactive,inactive,inactive,inactive,inactive,inactive,inactive,–,–,–,–,–,–,–
CC(C)[C@H](C(=O)Nc1ccc(C(=O)NO)cc1)c1ccccc1,1.18 µM (active),1.48 µM (active),2.41 µM (active),418 nM (active),526 nM (active),3.06 µM (active),0.743 µM (active),1.22 µM (active),2.64 µM (active),2.96 µM (active),16.6 µM (active),–,1.18 µM (active),0.585 µM (active),1.04 µM (active),465 nM (active),9.27 µM (active),827 nM (active),2.33 µM (active),928 nM (active)
CNc1nccc(-c2cccnc2Oc2cc(C(=O)Nc3cccc(C(F)(F)F)c3)ccc2C)n1,11.8 µM (active),16.6 µM (active),9.61 µM (active),11800 nM (active),16600 nM (active),19.3 µM (active),18.7 µM (active),15.3 µM (active),8.33 µM (active),4.69 µM (active),–,inactive,–,–,–,–,–,–,–,–
COc1cccc2c(NCc3ccccc3)nc(-n3c(N)nc4ccccc43)nc12,9.35 µM (active),3.72 µM (active),10.8 µM (active),9350 nM (active),9350 nM (active),10.9 µM (active),9.35 µM (active),9.68 µM (active),–,9.35 µM (active),inactive,14.8 µM (active),18.7 µM (active),7.37 µM (active),7.37 µM (active),7370 nM (active),13.1 µM (active),9270 nM (active),2.33 µM (active),8270 nM (active)
CNC(=O)c1nn(C)c2c1C(C)(C)Cc1cnc(Nc3ccc(N4CCN(C)CC4)cc3)nc1-2,5.9 µM (active),2.35 µM (active),1.71 µM (active),743 nM (active),662 nM (active),6.85 µM (active),3.32 µM (active),1.53 µM (active),3.72 µM (active),–,inactive,inactive,11.8 µM (active),–,0.928 µM (active),1170 nM (active),9.27 µM (active),1850 nM (active),9.27 µM (active),–
CC(C)(C)OC(=O)Nc1ccc(-c2cc(C(=O)NCCCCCCC(=O)NO)no2)cc1,4.69 µM (active),2.35 µM (active),6.81 µM (active),1180 nM (active),1660 nM (active),17.2 µM (active),2.35 µM (active),4.32 µM (active),5.26 µM (active),inactive,–,7.43 µM (active),3.72 µM (active),1.17 µM (active),2.33 µM (active),32.9 nM (active),18.5 µM (active),–,–,–
CCc1c2c(nc3ccc(O)cc13)-c1cc3c(c(=O)n1C2)COC(=O)[C@]3(O)CC,inactive,0.0187 µM (active),0.152 µM (active),23.5 nM (active),1 nM (active),0.193 µM (active),0.105 µM (active),0.0086 µM (active),0.372 µM (active),0.0187 µM (active),–,0.132 µM (active),0.235 µM (active),–,0.0657 µM (active),–,2.61 µM (active),–,–,1 nM (active)
O=C(Cc1ccc(-c2ccc(OCCN3CCOCC3)cc2)cn1)NCc1ccccc1,3.72 µM (active),0.0148 µM (active),6.81 µM (active),83.3 nM (active),9.3 nM (active),0.0385 µM (active),13.2 µM (active),0.0306 µM (active),0.0526 µM (active),0.0235 µM (active),–,–,0.0296 µM (active),–,0.131 µM (active),147 nM (active),–,147 nM (active),0.117 µM (active),–
CC=C1NC(=O)[C@H]2CSSCCC=C[C@H](CC(=O)N[C@H](C(C)C)C(=O)N2)OC(=O)[C@H](C(C)C)NC1=O,0.0296 µM (active),0.0118 µM (active),0.121 µM (active),9.3 nM (active),9.3 nM (active),0.0122 µM (active),0.0053 µM (active),0.0193 µM (active),–,0.0118 µM (active),0.0526 µM (active),0.0296 µM (active),0.0148 µM (active),inactive,inactive,11700 nM (active),–,inactive,inactive,inactive
CC(=O)SC[C@@H](C)C(=O)N1CCC[C@H]1C(=O)N[C@@H](Cc1ccccc1)C(=O)O,inactive,inactive,inactive,inactive,inactive,inactive,inactive,inactive,inactive,inactive,–,inactive,inactive,–,–,–,–,–,–,–

# — PubChem BioAssay (NCATS)
